Data on five compounds can be found in PubChem BioAssay.

Activity calls are given as the source filed them.

For assay [1], the system named is Human papillomavirus type 1a protein E7 (residues 44-93). In words: small molecules binding HPV E7 44-93 – biochemical, small-molecule microarray, residues 44-93, 635 nm fluorescence, primary screen (AID 1108).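 Further: E7 fragment applied at 1 µg/mL in TBST for 1 h at 4 C; score combines spot fluorescence with its signal to noise ratio.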 The note with it: fluorescence 635 nm, higher = more signal.
A short description of assay [2]: hepatitis C replication reporter changes, two-sided – Huh7 cells, luciferase reporter, HCV replication inhibitor project, primary screen (AID 1109).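 Further: huh7 hepatoma cells harbouring a luciferase neomycin HCV replicon reporter; luciferase luminescence as measure of HCV replicon replication; test concentration not given here.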 To be noted: Huh7 HCV replicon luciferase reporter, 48 h; higher = more signal. On the technique in general: A reporter such as luciferase makes a cellular process visible.
Assay [3] concerns the target Left-right determination factor 2 (Homo sapiens) (UniProt O00292). In words: small molecules binding LEFTY2 protein – biochemical, small-molecule microarray, 635 nm fluorescence scan, primary screen (AID 1110). To be noted: higher = more signal.
The target of assay [4] is Calmodulin-1 (Homo sapiens) (UniProt P0DP23). In words: small molecules binding calmodulin-1 with EGTA – biochemical, small-molecule microarray, Cy5-labelled CALM1, profiling panel (AID 1111).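 Further: labelled calmodulin applied in Tris saline Tween buffer holding calcium plus EGTA and DTT.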 To be noted: Cy5-CALM1 binding fluorescence, higher = more signal.
For assay [5] the target is unchanged. In words: small molecules binding Ca-loaded calmodulin-1 – biochemical, small-molecule microarray, Cy5-labelled CALM1, plus calcium, artefact control for SMM control-protein annotation, profiling panel (AID 1112).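 Further: score merges spot fluorescence with signal to noise from triplicate slides.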 The note with it: Cy5-CALM1 binding fluorescence, higher = more signal.
Assay [6] in a line: probe aWnt5a binding to arrayed compounds – biochemical, biotinylated probe, 635/667 nm fluorescence, primary screen (AID 1113).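 Further: score merges 667 nm fluorescence intensity with signal-to-noise per printed feature.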 The note with it: small-molecule microarray, higher = more signal.
Assay [7] in a line: probe aShh binding to arrayed compounds – biochemical, biotinylated probe, 635/667 nm fluorescence, primary screen (AID 1114).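 Further: probe is biotin-labelled aShh protein from a stem cell growth factor screen; measures binding of labelled protein to compounds printed on the slide; score merges feature fluorescence at 667 nm with signal-to-noise.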 The note with it: small-molecule microarray, higher = more signal.
A short description of assay [8]: probe aNog binding to arrayed compounds – biochemical, biotinylated probe, 635/667 nm fluorescence, primary screen (AID 1115).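 Further: probe is biotinylated aNog protein used at 0.15 µg/mL for 1 h at 4 C; z-score combines 667 nm fluorescence of each spot with its signal to noise.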 The note with it: small-molecule microarray, higher = more signal.
Assay [9] has as its target Torsin-1A-interacting protein 1 (Homo sapiens) (UniProt Q5JTV8). In words: compound microarray binding of lysate hLAP1 – cell lysate, small-molecule microarray, COS7 lysate, 635/667 nm fluorescence, primary screen (AID 1116). The note with it: 635 nm fluorescence, higher = more signal.
Assay [10] deals with Alpha-bungarotoxin (Bungarus multicinctus) (UniProt P60615). In words: compounds binding labelled alpha-BTX control protein – biochemical, small-molecule microarray, Alexa647 label, 635/667 nm fluorescence, artefact control for SMM control protein annotation, profiling panel (AID 1117). To be noted: alpha-BTX-A647 binding fluorescence, higher = more signal.
Another assay deals with Albumin (Bos taurus) (UniProt P02769). In words: compounds binding labelled BSA control protein – biochemical, small-molecule microarray, Alexa647 label, 635/667 nm fluorescence, artefact control for SMM control protein annotation, profiling panel (AID 1118).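 Further: score merges 667 nm emission intensity and signal-to-noise per printed compound spot.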 The note with it: BSA-A647 binding, fluorescence 635 nm, higher = more signal.
The nature of assay [11]: probe aXIP binding to arrayed compounds – biochemical, NeuroSMM set, 635/667 nm fluorescence, primary screen (AID 1119).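 Further: probe is the protein aXip251-270 applied at 1 µg/mL to compound-printed slides; binding of probe to printed compounds measured as 667 nm fluorescence plus signal to noise.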 The note with it: small-molecule microarray, higher = more signal, called active from +8 up or from −8 down.
Assay [12] is described as follows: probe aNOTCH3 binding on compound microarray – biochemical, small-molecule microarray, 635/667 nm fluorescence, primary screen (AID 1120).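 Further: probe is a biotin-tagged antibody raised against NOTCH3 rather than NOTCH3 protein; score merges spot fluorescence near 667 nm with spot signal to noise.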 To be noted: higher = more signal.
The nature of assay [13]: probe aNOTCH2 binding on compound microarray – biochemical, small-molecule microarray, 635/667 nm fluorescence, primary screen (AID 1121).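 Further: score merges feature fluorescence read at 667 nm with its signal to noise.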 The note with it: higher = more signal.
Assay [14] deals with Carbonic anhydrase 2 (Homo sapiens) (UniProt P00918). In words: compounds binding carbonic anhydrase 2 – biochemical, small-molecule microarray, Alexa647-labelled CAII, profiling panel (AID 1122). The note with it: CAII-A647 binding fluorescence, higher = more signal.
Assay [15] can be described thus: COS7 lysate on small-molecule microarray, probe aHis, 635 nm (AID 1123).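 Further: z-score combines 667nm fluorescence intensity with signal-to-noise per printed compound spot.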 The note with it: COS7 cell lysate, fluorescence, higher = more signal.
Assay [16] is described as follows: probe aLAP1 signal on lysate-treated microarray – cell lysate, small-molecule microarray, COS7 lysate, primary screen (AID 1124).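 Further: lysate comes from COS7 cells expressing LAP1 and is applied at 0.3 µg/mL; score merges spot fluorescence near 667 nm with signal-to-noise over triplicate slides.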 The note with it: probe aLAP1, fluorescence, higher = more signal.
The test system of a further assay is Sam68 (KHDRBS1). In words: compounds binding KHDRBS1 protein – biochemical, small-molecule microarray, 635 nm fluorescence, primary screen (AID 1125).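 Further: score merges 667 nm channel intensity with signal to noise over triplicate slides.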 To be noted: higher = more signal.
In assay [17] the test system is Chordin-like protein 2 (CHRDL2). In words: compounds binding chordin-like 2 – biochemical, small-molecule microarray, 635 nm fluorescence, primary screen (AID 1126).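 Further: printed compound slides probed with Chrdl2 protein at 4 µg/mL for 1 h at 4 C; score merges 667 nm emission intensity with signal to noise over three replicate slides.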 The note with it: fluorescence 635 nm, higher = more signal.
The target of assay [18] is Concanavalin-A (Canavalia ensiformis) (UniProt P02866). In words: compounds binding concanavalin A lectin – biochemical, small-molecule microarray, Alexa647 label, 635 nm, artefact control for SMM control protein annotation, primary screen (AID 1127).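 Further: z combines 667 nm emission intensity with signal-to-noise across three replicate slides.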 The note with it: ConA-A647 binding fluorescence, higher = more signal.
Concanavalin-A (Canavalia ensiformis), sequence (P02866 whole entry, looked up): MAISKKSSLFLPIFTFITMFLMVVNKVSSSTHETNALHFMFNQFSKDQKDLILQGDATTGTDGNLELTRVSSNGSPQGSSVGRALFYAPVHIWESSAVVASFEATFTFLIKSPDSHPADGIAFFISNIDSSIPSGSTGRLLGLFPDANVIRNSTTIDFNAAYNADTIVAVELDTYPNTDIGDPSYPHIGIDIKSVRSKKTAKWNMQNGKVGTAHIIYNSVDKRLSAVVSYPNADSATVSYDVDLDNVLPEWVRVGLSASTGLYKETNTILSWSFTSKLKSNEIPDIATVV

Torsin-1A-interacting protein 1 (Homo sapiens), sequence (Q5JTV8 whole entry, looked up): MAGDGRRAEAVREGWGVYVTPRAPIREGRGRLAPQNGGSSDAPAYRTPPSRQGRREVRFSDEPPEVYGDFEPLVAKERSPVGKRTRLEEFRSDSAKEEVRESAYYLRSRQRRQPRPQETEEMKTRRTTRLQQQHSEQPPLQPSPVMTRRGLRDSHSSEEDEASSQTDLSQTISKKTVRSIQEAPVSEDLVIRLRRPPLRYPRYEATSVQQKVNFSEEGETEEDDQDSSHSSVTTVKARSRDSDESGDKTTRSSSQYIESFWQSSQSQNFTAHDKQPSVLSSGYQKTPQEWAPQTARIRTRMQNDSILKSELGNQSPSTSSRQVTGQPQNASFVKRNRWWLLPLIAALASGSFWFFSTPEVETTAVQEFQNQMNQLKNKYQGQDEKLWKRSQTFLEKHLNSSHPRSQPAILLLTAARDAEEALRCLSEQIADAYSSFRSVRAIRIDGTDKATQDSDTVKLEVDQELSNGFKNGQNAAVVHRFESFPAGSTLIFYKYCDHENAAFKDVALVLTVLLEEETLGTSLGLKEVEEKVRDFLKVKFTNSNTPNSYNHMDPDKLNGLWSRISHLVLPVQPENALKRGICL
Albumin (Bos taurus), sequence (P02769 whole entry, looked up): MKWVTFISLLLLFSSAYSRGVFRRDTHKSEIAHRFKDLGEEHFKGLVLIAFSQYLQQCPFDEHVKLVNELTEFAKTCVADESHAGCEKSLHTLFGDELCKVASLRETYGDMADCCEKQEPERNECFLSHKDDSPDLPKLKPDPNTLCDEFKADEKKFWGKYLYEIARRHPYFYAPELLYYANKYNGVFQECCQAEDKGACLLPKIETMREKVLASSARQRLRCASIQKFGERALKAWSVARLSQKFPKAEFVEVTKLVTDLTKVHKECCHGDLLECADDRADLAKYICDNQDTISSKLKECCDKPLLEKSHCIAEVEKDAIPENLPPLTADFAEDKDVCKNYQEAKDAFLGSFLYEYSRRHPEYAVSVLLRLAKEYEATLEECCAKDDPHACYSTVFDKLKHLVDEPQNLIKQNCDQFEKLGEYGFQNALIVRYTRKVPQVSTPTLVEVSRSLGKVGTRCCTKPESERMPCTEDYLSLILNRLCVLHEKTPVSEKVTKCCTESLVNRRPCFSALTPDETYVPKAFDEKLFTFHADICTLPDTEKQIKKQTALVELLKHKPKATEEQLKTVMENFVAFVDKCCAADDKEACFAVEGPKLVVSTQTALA
Alpha-bungarotoxin (Bungarus multicinctus), sequence (P60615 whole entry, looked up): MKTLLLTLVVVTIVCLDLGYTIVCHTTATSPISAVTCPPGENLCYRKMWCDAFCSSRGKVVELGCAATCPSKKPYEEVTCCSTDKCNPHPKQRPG
Left-right determination factor 2 (Homo sapiens), sequence (O00292 whole entry, looked up): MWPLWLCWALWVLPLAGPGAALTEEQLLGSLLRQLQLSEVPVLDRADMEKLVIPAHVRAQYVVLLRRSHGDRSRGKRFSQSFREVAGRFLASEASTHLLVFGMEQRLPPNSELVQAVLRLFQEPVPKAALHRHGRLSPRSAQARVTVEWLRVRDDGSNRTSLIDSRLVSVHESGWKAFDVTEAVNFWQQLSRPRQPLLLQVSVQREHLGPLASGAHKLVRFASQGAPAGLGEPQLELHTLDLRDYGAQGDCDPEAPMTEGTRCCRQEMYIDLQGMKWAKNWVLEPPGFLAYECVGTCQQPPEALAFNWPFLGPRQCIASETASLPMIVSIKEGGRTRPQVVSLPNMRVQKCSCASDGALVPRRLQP

Consider `Cc1c(NC(=O)/C(C#N)=C/C=C/c2ccc(N(C)C)cc2)c(=O)n(-c2ccccc2)n1C`, for which the composite z-score was 0.55 in assay [1]; 0.431 in assay [3]; 0.824 in assay [4]; -0.224 in [5]; 0.19 in assay [6]; 0.173 in assay [7]. Moreover, the composite z-score in assay [8] came out at 0.432; in assay [9], 1.69; in assay [10], 1.04; in the assay with Albumin (Bos taurus) it was 0.376; in [12] it was 0.308; in assay [13], 0.292. In addition, the composite z-score in [14] was 0.456; in assay [15] it was 2.54; in [16], -0.154; with Sam68 (KHDRBS1), 1.22; in assay [17], 0.568; in [18] it was 1.1. Also, the z-score in assay [2] was -0.754. In addition, the composite Z-score in [11] is 1.02 (inactive).

In the case of `COc1ccc(NN2C(C(O)c3ccco3)C=CC3C(=O)N(C4CCCCC4)C(=O)C32)cc1` (stereo not given), the composite z-score in assay [1] stood at 1.42; in assay [3] it was 0.519; in assay [4] it was 0.9; in [5] it was 0.267; in assay [6], 0.0613; in assay [7] it was 0.0639. Further, the composite z-score in assay [8] is 0.353; in assay [9] it was 0.605; in assay [10], 0.916; with Albumin (Bos taurus), 0.749; in assay [12], 0.353; in assay [13], -0.115. Moreover, the composite z-score is 0.377 in assay [14]; 1.44 in [15]; 0.564 in [16]; 1.32 in the assay with Sam68 (KHDRBS1); 0.0446 in [17]; 1 in [18]. In [2], this compound displayed a z-score of 0.224. For the same compound, in [11], the composite Z-score is 0.0786 (inactive).

Take `CC1CC/C=C\[C@H]2OC34C=CCN(c5ccc6ccccc6c5)C(=O)[C@H]3N(C(CO)C(C)C)C(=O)[C@@H]4C2C(=O)O1` (stereo not given in full): the composite z-score in assay [1] is -0.546; in assay [3], -0.854; in assay [4], -0.822; in [5] it was -0.419; in assay [6] it was -0.169; in assay [7] it was -0.164. The composite z-score was -0.267 in assay [8]; -0.203 in [9]; 0.462 in [10]; 0.912 with Albumin (Bos taurus); -0.125 in assay [12]; -0.125 in assay [13]. Besides, the composite z-score in assay [14] is 0.786; in assay [15], 1.07; in [16], 0.407; in the assay with Sam68 (KHDRBS1), 0.0645; in [17], -0.315; in [18] it was 0.0601. In addition, in assay [2], the z-score is -0.957. Besides, the composite Z-score in [11] is 0.142 (inactive).

`COCCOC(=O)N1C(=O)[C@@]2(c3cc(C#Cc4ccc(OC)cc4)ccc31)[C@H](C(=O)N1CCCCCCC1)[C@H]1C(=O)O[C@H](c3ccccc3)[C@H](c3ccccc3)N1[C@@H]2c1ccc(O)cc1`: the composite z-score is 1.36 in [1]; 0.505 in assay [3]; 0.172 in [4]; 0.184 in assay [5]; -0.0239 in assay [6]; 0.603 in assay [7]. Moreover, the composite z-score in [8] is 1.18; in assay [9], 0.604; in [10], 0.723; with Albumin (Bos taurus), -0.617; in assay [12] it was 0.807; in assay [13] it was 0.0137. Besides, the composite z-score in assay [14] is 0.168; in [15], 0.234; in [16], 0.421; in the assay with Sam68 (KHDRBS1), 1.15; in assay [17], 0.643; in assay [18], 0.692. The z-score in assay [2] was -0.949. Besides, the composite Z-score in assay [11] is 0.527 (inactive).

As to `COc1cc(CO)cc(I)c1O[C@H]1C=C(C(=O)NCCO)C[C@@H](N(Cc2ccc(F)cc2)C(=O)C2CCCO2)[C@@H]1O` (stereo not given in full), the composite z-score in assay [1] is -0.284; in [3], 0.407; in [4], -0.0131; in assay [5], -0.402; in assay [6], -0.124; in assay [7], -0.338. Besides, the composite z-score in [8] was -0.0312; in assay [9] it was -0.0829; in [10], 0.988; in the assay with Albumin (Bos taurus), -0.53; in assay [12], -0.154; in assay [13] it was -0.0781. Moreover, the composite z-score was -0.124 in [14]; -0.248 in [15]; -0.144 in [16]; 0.0803 with Sam68 (KHDRBS1); 0.325 in assay [17]; -0.422 in assay [18]. In addition, the z-score in [2] stood at 0.561. Also, in [11], the composite Z-score was -0.77 (inactive).
